# Structures can show the parent of a compound that is named as a salt. ± gives the standard deviation of the averaged measurements.
# System: Klebsiella pneumoniae KPC-119
# Experiment: percent growth inhibition of drug alone vs DMSO control; higher = more growth inhibition
# Conditions: antibiotic (0.125x MIC): none (0.1% DMSO); 7 µM
row,SMILES,percent growth inhibition of drug alone [%]
1,C[C@]12CC[C@H](O)C[C@@H]1CC[C@@H]1[C@@H]2CC[C@]2(C)C(=O)CC[C@@H]12 [Epiandrosterone],0.561 ± 2
2,C=CCN1CC[C@]23c4c5ccc(O)c4O[C@H]2C(=O)CC[C@@]3(O)[C@H]1C5 [Naloxone hydrochloride],-0.923 ± 1.2
3,O=C([O-])c1ccccc1-c1c2cc(Br)c(=O)cc-2oc2[c]([Hg+])c([O-])c(Br)cc12.[Na+].[Na+].[OH-] [Merbromin],1.39 ± 0.87
4,CCn1cc(C(=O)O)c(=O)c2cc3c(cc21)OCO3 [Oxolinic acid],6.34 ± 3
5,C#CCN(C)[C@H](C)Cc1ccccc1 [Selegiline hydrochloride],-1.33 ± 2.5
6,C[N+]1([O-])[C@@H]2C[C@@H](OC(=O)[C@H](CO)c3ccccc3)C[C@H]1[C@@H]1O[C@@H]12 (stereo partly specified) [Scopolamin-N-oxide hydrobromide],-1.08 ± 2.3

# Same assay, conditions: antibiotic (0.125x MIC): none (0.1% DMSO); 20 µM
row,SMILES,percent growth inhibition of drug alone [%]
1,C[C@]12CC[C@H](O)C[C@@H]1CC[C@@H]1[C@@H]2CC[C@]2(C)C(=O)CC[C@@H]12 [Epiandrosterone],-1.04 ± 0.09
2,C=CCN1CC[C@]23c4c5ccc(O)c4O[C@H]2C(=O)CC[C@@]3(O)[C@H]1C5 [Naloxone hydrochloride],0.247 ± 1.1
3,O=C([O-])c1ccccc1-c1c2cc(Br)c(=O)cc-2oc2[c]([Hg+])c([O-])c(Br)cc12.[Na+].[Na+].[OH-] [Merbromin],7.86 ± 1.4
4,CCn1cc(C(=O)O)c(=O)c2cc3c(cc21)OCO3 [Oxolinic acid],16.3 ± 9.5
5,C#CCN(C)[C@H](C)Cc1ccccc1 [Selegiline hydrochloride],0.878 ± 0.49
6,C[N+]1([O-])[C@@H]2C[C@@H](OC(=O)[C@H](CO)c3ccccc3)C[C@H]1[C@@H]1O[C@@H]12 (stereo partly specified) [Scopolamin-N-oxide hydrobromide],-2.41 ± 3.1

# System: Klebsiella pneumoniae KPC-119
# Experiment: percent growth inhibition of drug + antibiotic vs DMSO control; higher = more growth inhibition
# Conditions: antibiotic (0.125x MIC): colistin; 20 µM
row,SMILES,percent growth inhibition [%]
1,C=CCN1CC[C@]23c4c5ccc(O)c4O[C@H]2C(=O)CC[C@@]3(O)[C@H]1C5 [Naloxone hydrochloride],-10.2 ± 2.5
2,CCn1cc(C(=O)O)c(=O)c2cc3c(cc21)OCO3 [Oxolinic acid],100.2 ± 0.18
3,C#CCN(C)[C@H](C)Cc1ccccc1 [Selegiline hydrochloride],4.23 ± 6.9
4,C[N+]1([O-])[C@@H]2C[C@@H](OC(=O)[C@H](CO)c3ccccc3)C[C@H]1[C@@H]1O[C@@H]12 (stereo partly specified) [Scopolamin-N-oxide hydrobromide],7.85 ± 0.11
